Screens from PubChem BioAssay.
JMJD2A Tudor: blocks the human JMJD2A Tudor domain; O75164; AlphaScreen JMJD2A-Tudor / H3K4me3 peptide binding; Potency, µM (titrated, usually from 114 µM), for the others: top-dose activity change, negative = inhibition, actives largely listed as inhibitors; 4.4% of 390,000 active; AID 504339; further: potency means the concentration at half of the fitted maximal effect; on the % scale 0 is the no-effect control and ±100 the full control effect; nearly all actives have a fitted effect of over 50% in size
BAZ2B inh: inhibitors of human BAZ2B bromodomain; AID 504333; Potency, µM (top dose mostly 114 µM), inactives show top-dose activity change, negative = inhibition, actives largely listed as inhibitors; 4.4% of 360,000 active; AlphaScreen BAZ2B-H3K14Ac peptide displacement; Q9UIF8; further: potency means the concentration at half of the fitted maximal effect; on the % scale 0 is the no-effect control and ±100 the full control effect; nearly all actives have a fitted effect of over 60% in size
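Compounds, titrated to a top concentration of 110 uM, were incubated 30 min at room temperature with preformed BAZ2B/acetyl-K14 H3 peptide complex (50 nM each). Proximity signal was measured by AlphaScreen after 20 min with beads.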
G9a block: inhibitors of human histone lysine methyltransferase G9a. 8.8% of 350,000 active. G9a H3K9 monomethylation, AlphaScreen, 2 h. Q96KQ7. AID 504332. Potency, µM (top dose mostly 102 µM), inactives show top-dose activity, negative = inhibition, hits mostly inhibitors; further: potency means the concentration at half of the fitted maximal effect; on the % scale 0 is the no-effect control and ±100 the full control effect; nearly all actives have a fitted effect of over 75% in size
Target sequence (Q96KQ7 913-1193 limits assumed): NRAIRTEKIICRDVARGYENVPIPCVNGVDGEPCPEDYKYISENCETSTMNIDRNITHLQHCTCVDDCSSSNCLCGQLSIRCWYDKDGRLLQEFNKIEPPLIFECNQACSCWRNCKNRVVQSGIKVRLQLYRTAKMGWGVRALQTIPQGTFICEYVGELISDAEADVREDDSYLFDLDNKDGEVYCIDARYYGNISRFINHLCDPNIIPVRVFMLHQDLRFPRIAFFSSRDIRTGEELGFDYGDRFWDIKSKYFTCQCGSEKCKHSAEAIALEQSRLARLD
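Using a bead-based AlphaScreen, monomethylated H3K9 product from 2 h room-temperature reactions (G9a 20 nM, peptide 500 nM, SAM 20 uM) was detected with 0.5 ug/mL rabbit anti-H3K9me1 antibody.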
CtBP-E1A inh: inhibitors of CtBP/E1A interaction | activity change, % (test concentration not listed) | 0.49% of 340,000 active | AlphaScreen GST-E1A/His-CtBP binding, 1536-well; active compounds read low | AID 651724; in the data active means activity change below about -65%; inconclusive means mostly about -30% to -63%; further: on the % scale 0 is the no-effect control and ±100 the full control effect
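Steps: dispense buffer (Tris pH 8.0, NaCl 300 mM, TCEP 1 mM, BSA, Tween 20); add 5X protein mix (GST-E1A, His-CtBP, 125 nM each); pin 23 nL compound; 2 h at 37 °C, dark; add 5X beads (50 ug/mL); 1 h; read.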
HP1b binding inh: HP1-beta chromodomain-methylated histone interaction inhibition; 0.56% of 390,000 active; AID 540317; P83916; AlphaScreen HP1-beta / biotin-H3K9me3 peptide binding; Potency, µM (top dose mostly 114 µM), without a hit: top-dose activity change, negative = inhibition, hits mostly inhibitors; further: potency means the concentration at half of the fitted maximal effect; nearly all actives have a fitted effect of over 70% in size
Target sequence (P83916 whole entry, looked up): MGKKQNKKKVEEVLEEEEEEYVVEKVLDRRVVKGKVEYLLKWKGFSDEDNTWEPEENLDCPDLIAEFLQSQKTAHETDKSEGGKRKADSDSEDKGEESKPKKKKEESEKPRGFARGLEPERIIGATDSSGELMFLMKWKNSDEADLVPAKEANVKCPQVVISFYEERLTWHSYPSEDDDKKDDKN
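HP1-beta protein (50 nM final) preincubated 30 min at room temperature with biotinylated H3(1-18)K9me3 peptide (50 nM) in PBS pH 7.4, 0.01% Tween-20, then compound added for 30 min. AlphaScreen streptavidin donor/nickel chelate acceptor beads (10 ug/mL final), 30 min dark, luminescence read.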
Six1-Eya2 blk: blocks human Six1 binding to Eya2; Q15475+O00167; AlphaScreen GST-Six1/His-Eya2 binding, biochemical; active compounds read low; activity change, % (no concentration beside the values); 0.56% of 360,000 active; AID 651725; in the data active means activity change below about -65%; inconclusive means mostly about -30% to -63%; further: on the % scale 0 is the no-effect control and ±100 the full control effect
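Homogeneous AlphaScreen proximity assay pairing GST-Six1 with His-tagged Eya2 (added as 5X mix: 250 nM and 500 nM) in 50 mM Tris pH 8.0, 300 mM NaCl, 1 mM TCEP. Glutathione donor and nickel acceptor beads; 1 h, 37 °C, dark.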
Numbers without * were called inactive; u = inconclusive; x = not tested or not shown; [ ] = dose if it differs, or a comment. A selection: hits, their analogues and other compounds. The true share with any hit is near 10%. Unless noted, the call rests on the fitted dose curve; in most records, active means well fitted inhibition curve with a large enough effect; inconclusive means small, poorly fitted or top-dose-only effect; inactive means no such curve, though single readings can be large or run the other way.

SMILES	JMJD2A Tudor	BAZ2B inh	G9a block	CtBP-E1A inh	HP1b binding inh	Six1-Eya2 blk
Cc1c(Br)cc(C(=O)O)c(C)c1C	1%	2%	23%[59 µM]	6	53%	1
COc1cccc(C2CC(=O)Nc3cc4c(cc32)OCCO4)c1OC (stereo not drawn)	-21%	-17%	-27%[59 µM]	x	-1%	x
Cc1sc2nc(SCc3nc(-c4ccccc4)no3)n(-c3ccccc3)c(=O)c2c1C	12%	1%	3.2µM*	-2	21%	0
Cn1cc(S(=O)(=O)N2CCCC2)cc1C(=O)Nc1ccc(F)cc1F	-20%	-8%	-9%[59 µM]	x	-4%	x
CCOc1ccccc1OCCN1CCCC1	20µM*	-26%	79µM*	x	-17%	-12
C=CCc1cccc(/C=N/NC(=O)C[n+]2ccccc2)c1O	u	-20%	-4%	-91*	44%	-89*
CC(=O)N(\C=C/C=C/C=C1\Sc2ccccc2C1=O)c1ccccc1	7.9µM*	7.1µM*	10µM*	14	13µM*	-13
CCOc1ccc(NS(=O)(=O)c2cccs2)cc1S(=O)(=O)N1CCCC1	x	x	x	0	x	5
O=C(COc1ccccc1C(=O)c1cnn(-c2ccccc2)c1)Nc1ccccc1	-20%	-1%	45µM*	-17	13%	0
O=S(=O)(N=C(NS(=O)(=O)c1ccc(Cl)cc1)c1ccccc1)c1ccc(Cl)cc1	-22%	x	x	14	12%	8
O=C(Nc1ccc2nc(-c3ccco3)c(-c3ccco3)nc2c1)N1CCN(c2ccccn2)CC1	u	u	2.5µM*	15	25µM*	u
CC(=O)c1cccc(NS(=O)(=O)c2ccc3[nH]c4c(c3c2)CCCCC4)c1	u	-37%[57.1 µM]	16µM*	x	-21%	x
CCN=c1scc(C)n1/N=C/c1cc(Br)c(O)c(Br)c1	u	45µM*	10µM*	-15	u	-10
COc1ccc(NC(=O)CCS(=O)(=O)c2ccccc2)c(OC)c1	-18%	4%	-2%[59 µM]	9	6%	1
CC(C)c1ccc(NC(=O)CN2C(=O)CCc3cc(S(=O)(=O)N4CCOCC4)ccc32)cc1	-28%	-13%	10%[59 µM]	x	25%	x
Cc1ccccc1OCC(=O)NCC(=O)OCC(=O)c1ccc(F)cc1	-23%[57.1 µM]	x	x	x	10%[57 µM]	x
CN(C)S(=O)(=O)c1ccc2c(c1)C(=O)c1cc(S(=O)(=O)N(C)C)ccc1CC2	-23%	8%	14%[0.501 µM]	x	28%	x
COCCCNC(=O)C(=O)C1C(=O)Nc2ccccc21 (stereo not drawn)	-29%	-35%	40µM*	0	3%	4
CCOC(=O)Cc1csc(NC(=O)COc2ccc(N(C)S(=O)(=O)c3ccc(C)cc3)cc2)n1	-17%	3%	13%	-5	27%	-3
Cc1cc(C)n(C(=O)CSc2nc3ccccc3o2)n1	-9%	17%	79µM*	6	31%	1
O=C(O)CC(NNC(=O)c1ccccc1)C(=O)Nc1cccc([N+](=O)[O-])c1 (stereo not drawn)	u	u	50µM*	1	20%	3
c1ccc(C2=Nn3c(nnc3-c3ccco3)SC2)cc1	-24%	-27%	32µM*	-29	-15%	u
Nc1cc(S(=O)(=O)O)cc([N+](=O)[O-])c1O	35µM*	u	45µM*	-14	35µM*	-20
CSc1nc(C)cc(Nc2cccc(C(=O)O)c2)n1	-19%	-24%	u	x	47%	x
O=C1/C(=C/c2ccccc2Cl)SC(=S)N1CCC(=O)N1CCCCC1CCO (stereo not drawn)	u	u	u	x	-2%	-14
Nc1ccc(Oc2ccc([N+](=O)[O-])cc2[N+](=O)[O-])cc1	u	-5%	u	-12	u	-11
N#CC1=C2SCN(Cc3ccccc3)CN2C(=O)CC1c1ccc2c(c1)OCO2 (stereo not drawn)	50µM*	50µM*	u	0	u	18
